{"source": "PubChem BioAssay AID2283234", "about": "(EPA ToxCast)", "note": "Results filed as inconclusive are left out. Calls of active or inactive are those of the source. Rule for the calls: active = hit-call score of the fitted dose curve at least 0.9, where 1 is the maximum; inconclusive = response in the unintended direction; inactive = score below 0.9."}
{"molecular_target": "human Dual Specificity Styrosine-Phosphorylation-Regulated Kinase 1A (DYRK1a), DYRK1A (gene 1859) (UniProt Q13627)", "experiment": "NVS_ENZ_hDYRK1a: NovaScreen (NVS) Enzymatic Assay for human Dual Specificity Styrosine-Phosphorylation-Regulated Kinase 1A (DYRK1a)", "method": "NVS_ENZ_hDYRK1a is a biochemical, single-readout assay that uses extracted gene-proteins in a cell-free assay. Measurements were taken 1 hour after chemical dosing in a 96-well plate.NVS_ENZ_hDYRK1a is one of one assay component(s) measured or calculated from the NVS_ENZ_hDYRK1a assay. It is designed to make measurements of enzyme activity, a form of enzyme reporter, as detected with fluorescence intensity signals by Fluorescence and electrophoretic mobility shift technology.Data from the assay component NVS_ENZ_hDYRK1a was analyzed into 1 assay endpoint. This assay endpoint, NVS_ENZ_hDYRK1a, was analyzed in the positive analysis fitting direction relative to DMSO as the negative control and baseline of activity. Using a type of enzyme reporter, loss-of-signal activity can be used to understand changes in the enzymatic activity as they relate to the gene DYRK1A. Furthermore, this assay endpoint can be referred to as a primary readout, because this assay has produced multiple assay endpoints where this one serves a enzymatic activity function. To generalize the intended target to other relatable targets, this assay endpoint is annotated to the kinase intended target family, where the subfamily is dual-specific kinase.\nBinding assays used specific radioligands (tritiated, iodinated) with non-radioactive competitive displacement ligands in agonist or antagonist protocols (as indicated) and various reference compounds and inhibitors to titrate specific binding to receptors and transporters. Most enzyme assays (CYPs, kinases, phosphatases, proteases, HDACs) used recombinant protein and specific substrates (fluorescence mostly, some colorimetric and radioactive) and inhibitors, followed by a biochemical separation of substrate and product. All assays for the biochemical HTS were initially run in duplicate at a single concentration (10 uM for CYP450 assays and 25 uM for all others). […] Each assay was run with positive and negative controls, and concurrent controls on every plate. The follow-up (secondary) screen tested active chemical-pairs in concentration series, as well as a few additional assays not tested in the primary screen, some selected negative inactives, and several cases re-run in the concentration series for confirmatory purposes."}
{"smiles": "COP(N)(=O)SC", "note": "(stereo not drawn)", "outcome": "inactive"}
{"smiles": "COc1cc(OC)nc(NC(=O)NS(=O)(=O)c2cc(NC=O)ccc2C(=O)N(C)C)n1", "outcome": "inactive"}
{"smiles": "CN(C)[C@@H]1C(=O)C(C(N)=O)=C(O)[C@@]2(O)C(=O)C3=C(O)c4c(O)cccc4[C@@](C)(O)[C@H]3[C@H](O)[C@@H]12", "AC50": "16.7 µM (active)"}
{"smiles": "O=C(Nc1ccccc1)Nc1cnns1", "outcome": "inactive"}
{"smiles": "N#Cc1c[nH]cc1-c1cccc2c1OC(F)(F)O2", "outcome": "inactive"}
{"smiles": "CCCCOC(=O)c1ccccc1C(=O)OCCCC", "outcome": "inactive"}
{"smiles": "CNC(=O)ON=C(SC)C(=O)N(C)C", "outcome": "inactive"}
{"smiles": "CC1=NNC(=O)N(/N=C/c2cccnc2)C1", "AC50": "13.5 µM (active)"}
{"smiles": "CCN(CC)C(=O)SCc1ccc(Cl)cc1", "outcome": "inactive"}
{"smiles": "O=C(Nc1ccccc1)Nc1ccnc(Cl)c1", "AC50": "25 µM (active)"}
{"smiles": "Nc1c(Cl)cc([N+](=O)[O-])cc1Cl", "AC50": "14.7 µM (active)"}
{"smiles": "O=C(O)c1nc(Cl)ccc1Cl", "outcome": "inactive"}
{"smiles": "N#Cc1c(Cl)c(Cl)c(Cl)c(C#N)c1Cl", "outcome": "inactive"}
